Screening data as filed in PubChem BioAssay.
Hits are enriched below; roughly 9.3% of the tested compounds scored in any of these assays.
FMDV inh = foot and mouth disease virus antiviral activity; 410,000 compounds, 1.2% hits; FMDV antiviral cell-based qHTS; Potency, µM (titrated, usually from 57.9 µM), actives largely listed as inhibitors; calls by dose curve; tested in HEK293T cells; note: read-out not given here; nearly all actives have a fitted effect of over 45% in size
HCV inh = inhibitors of hepatitis C virus infection | Potency, µM (highest dose often 41.8 µM), usual class: inhibitors | Huh7.5.1 HCVcc-Cre infection, luciferase reporter, 44 h | 340,000 compounds, 3.4% hits
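Cells seeded at 1,000/well and cultured 4 h, then compounds added followed by HCVcc-Cre virus (~0.5 moi). After 44 h further culture, luciferase substrate was added, plates held 15 min at room temperature, and luminescence read for 15 sec.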
Vaccinia mCherry = vaccinia inhibition (mCherry reporter) | Vaccinia virus mCherry reporter infection, fluorescence | Potency, µM (doses to about 36.5 µM), usual class: inhibitors | 310,000 compounds, 0.63% hits | AID 720579; calls by dose curve; tested in A549 cells; note: nearly all actives have a fitted effect of over 35% in size
VACV Venus inh = vaccinia inhibition (Venus reporter). Vaccinia virus Venus reporter expression, fluorescence. Potency, µM (series often up to 36.5 µM), actives largely listed as inhibitors. 330,000 compounds, 0.46% hits. AID 720580; calls by dose curve; tested in A549 cells; note: nearly all actives have a fitted effect of over 30% in size
Sm TGR block = S. mansoni TGR enzyme inhibition. 360,000 compounds, 3% hits. purified TGR, DTNB reduction, TNB absorbance 405 nm. Potency, µM (highest dose often 114 µM), most hits filed as inhibitors; note: nearly all actives have a fitted effect of over 60% in size
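Kinetic colorimetric format: TGR-catalysed, NADPH-driven DTNB reduction monitored via TNB absorbance. Enzyme dispensed at 20 nM; compound exposure 15 min at room temperature before reaction start.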
HCMV antiviral = inhibitors of human cytomegalovirus; activity change, negative = inhibition, % at 57.5 µM; HFF cells, HCMV-luciferase reporter, 72 h; active compounds read low; 410,000 compounds, 4.5% hits; in the data active = activity change below about -60%; inconclusive = no clear call, values can overlap the other calls; inactive = above about -39%
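Steps: HFFs plated, 16 h 37C; compounds added; HCMV-luciferase added to MOI 1 PFU/cell; 72 h 37C; OneGlo reagent, 5 min room temperature; luminescence read, normalized to controls.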
Each line names hits and unclear results; the compound was inactive in the other large screens; ! = a repeat was not active. Unless noted, calls come from the whole dose curve; as a rule, active = well fitted curve in the direction sought with a large enough effect; inconclusive = small, poorly fitted or top-dose-only effect, or another doubt; inactive = no such curve, though single readings can be large; an effect the other way counts as inactive or inconclusive.

CC(OC(=O)c1cccc(-n2cnnn2)c1)C(=O)Nc1cccc(Cl)c1 (stereo not given)	HCV inh 8.9µM
COc1ccc(OC)c(Nc2nc(NCc3ccco3)c3ccccc3n2)c1	FMDV inh inconclusive, HCV inh 11µM, HCMV antiviral inconclusive
COc1cc2ccccc2cc1C(=O)N1CCN(C(C)=O)CC1	none (no result: Vaccinia mCherry, VACV Venus inh)
CC(=O)n1cc(N(C(=O)CCl)c2ccc([N+](=O)[O-])cc2)c2ccccc21	FMDV inh 10µM, HCV inh 7.08µM, Sm TGR block 0.708µM, HCMV antiviral inconclusive
O=C(CNC(=O)c1cccs1)NCC(=O)OCC(=O)c1ccccc1	none
COc1ccc(N=C2SCC(=O)N2CCc2ccc(OC)c(OC)c2)cc1	FMDV inh inconclusive, HCV inh inconclusive (no result: Vaccinia mCherry, VACV Venus inh)
CCCC1=Nc2cc(C(=O)NCCCN(CC)CC)ccc2Sc2ccccc21	none (no result: HCV inh)
CCOC(=O)c1ccc(NC(=S)N2CCCC(C(=O)OCC)C2)cc1 (stereo not given)	HCV inh inconclusive
CC(C)N(Cc1ccc(F)cc1)C(=O)c1cc2ccccc2oc1=O	none (no result: FMDV inh, HCV inh, Vaccinia mCherry, VACV Venus inh)
COc1ccc(/C=C2\CN(Cc3ccccc3)C/C(=C\c3ccc(OC)c(O)c3)C2=O)cc1O	HCV inh 6.31µM, Vaccinia mCherry 7.94µM, VACV Venus inh inconclusive, Sm TGR block 44.7µM, HCMV antiviral -100.7
Cc1cc(OC(C)C)nc(-c2ccccc2O)n1	none (no result: Vaccinia mCherry, VACV Venus inh)
O=C(c1ccccc1)c1ccc(C(=O)N2CCOCC2)cc1	none
COc1ccc2c(c1O)-c1c(OC)c(OC)cc3c1[C@H](C2)N(C)CC3	HCMV antiviral -62.6
CCOC(=O)N1CCC(NS(=O)(=O)c2ccccc2)CC1	Sm TGR block 45µM (no result: Vaccinia mCherry, VACV Venus inh)
O=C1CSC(=S)N1c1ccc(F)cc1	none (no result: FMDV inh, HCV inh, Vaccinia mCherry, VACV Venus inh, HCMV antiviral)
COC(=O)c1ccc(NC(=O)CSc2nncn2C)cc1	none
CCN(CC)S(=O)(=O)c1cc(C(=O)Nc2nncs2)c(Cl)cc1Cl	HCV inh 10µM (no result: Vaccinia mCherry, VACV Venus inh)
CC(C)(C)C1c2[nH]c3ccccc3c2CCN1Cc1cccc(OCCO)c1 (stereo not given)	none
Cc1ccc(-c2cc(C(=O)NCCCN3CCOCC3)c3ccccc3n2)cc1C	HCV inh inconclusive, HCMV antiviral -92.1
Cc1ccc(S(=O)(=O)NC(C(=O)Oc2ccc3ccc(=O)oc3c2)c2ccccc2)cc1 (stereo not given)	Sm TGR block inconclusive
Cc1cc(C)nc(N2CCC(C(=O)NCc3cccs3)CC2)n1	HCMV antiviral -93.0 (no result: HCV inh)
O=C(Cc1cccc2ccccc12)NCC(=O)N1CCN(CC(=O)Nc2ccc(F)cc2)CC1	FMDV inh inconclusive (no result: HCV inh, Sm TGR block)
COc1ccc(C(=O)N2CCN(c3ccccn3)CC2)cc1[N+](=O)[O-]	HCMV antiviral -80.1
O=C(Nc1ccc2c(c1)nc1n2CCSC1)c1ccco1	Sm TGR block 14µM (no result: Vaccinia mCherry, VACV Venus inh)
CCOc1ccc(/C=C/C(=O)c2ccccc2)cc1OC	none
CC1(C)Cc2[nH]c(=S)c(C#N)cc2CO1	Sm TGR block 32µM
Cc1cc(C)cc(N2C(=O)NC(=O)/C(=C/c3cccn3-c3ccc(Cl)cc3)C2=O)c1	FMDV inh 14µM
COc1cccc(CC(=O)n2nc(N)c3cc4ccc(OC)cc4nc32)c1	Vaccinia mCherry inconclusive
COc1ccc(-c2nc3cc(C)ccn3c2NCC2CCCO2)cc1OC (stereo not given)	none (no result: Sm TGR block)
C=CCn1c(O)c(C(CC)=Nc2ccccc2NC(=O)CC)c(=O)[nH]c1=O	none (no result: Vaccinia mCherry, VACV Venus inh)
NC(=O)c1nsc(C(=O)N(CCc2ccccc2)C(C(=O)NC2CCCC2)c2ccco2)c1N (stereo not given)	HCMV antiviral -60 (no result: FMDV inh)
C=CC[C@@H](CC(=O)N[C@H](CO)Cc1ccccc1)C(=O)N[C@@H](C)COC(=O)[C@@H](CC=C)CC(=O)OC(C)(C)C	HCMV antiviral -60 (no result: Sm TGR block)
CSc1cccc(NC(=O)COc2ccccc2)c1	HCMV antiviral -80
O=C(COc1ccc(F)cc1Cl)Nc1cc(S(=O)(=O)N2CCOCC2)ccc1N1CCCCC1	HCV inh inconclusive
CCOC(=O)c1nnc(-c2ccccc2)nc1Sc1c(Cl)cccc1Cl	FMDV inh inconclusive (no result: Vaccinia mCherry)
COc1ccc(CCN2C(=O)CSC2=Nc2ccc(C(C)C)cc2)cc1OC	FMDV inh 20µM, HCMV antiviral inconclusive
CC(NS(=O)(=O)c1ccc2[nH]c(=O)c(=O)[nH]c2c1)C(=O)O (stereo not given)	HCMV antiviral -92.2
Cc1ccc(/C=C/C(=O)Nc2ccc(N(C)C)cc2)o1	none
O=C1SCCN1N=Cc1ccc([N+](=O)[O-])o1	HCV inh 22µM, Vaccinia mCherry inconclusive, VACV Venus inh inconclusive (no result: Sm TGR block)
C[C@@H](C(=O)Nc1ccc2ccccc2c1)[C@@H]1C[C@@]1(C)[C@@H](NC(=O)c1cnccn1)c1ccccc1	Vaccinia mCherry inconclusive
N#Cc1c(NC(=O)c2ccc(Cn3cc(Br)cn3)o2)sc2c1CCCCCC2	FMDV inh inconclusive, HCV inh inconclusive, HCMV antiviral -99 (no result: Vaccinia mCherry, VACV Venus inh)
Cc1ccc(Cn2ccnc2SCC(=O)NCc2ccccc2Cl)cc1	HCMV antiviral inconclusive (no result: HCV inh)
CCOC(CNc1ncnc2sc(-c3ccccc3)cc12)OCC	HCV inh inconclusive, Sm TGR block inconclusive, HCMV antiviral -72 (no result: Vaccinia mCherry, VACV Venus inh)
CCN(CC)c1cc(C)c2cc(NC(=O)c3cccc(OC)c3)ccc2n1	HCMV antiviral -71 (no result: HCV inh)
N#C/C(=C\c1ccc(-c2ccc(Br)cc2)o1)C(=O)NCCc1c[nH]c2ccccc12	HCV inh 22µM, Vaccinia mCherry inconclusive
COc1cc(NC(=O)CN2C(=O)c3ccccc3Sc3ccc(C(=O)N4CCOCC4)cc32)cc(OC)c1OC	none
CCN(CC(=O)Nc1cc(S(=O)(=O)N2CCOCC2)ccc1Cl)Cc1ccccc1	FMDV inh inconclusive, HCV inh 7.9µM (no result: Vaccinia mCherry, VACV Venus inh)
CCCC1=Nc2cc(C(=O)NCCOC)ccc2Sc2ccccc21	Vaccinia mCherry inconclusive, HCMV antiviral -97 (no result: HCV inh)
Oc1c(C(Nc2nc3ccccc3s2)c2ccco2)ccc2cccnc12 (stereo not given)	HCV inh 2.51µM, Vaccinia mCherry 2.82µM, VACV Venus inh inconclusive, Sm TGR block inconclusive, HCMV antiviral -97.6
COC(=O)c1ccc(/C=C2\Oc3ccccc3NC2=O)cc1	none (no result: Vaccinia mCherry, VACV Venus inh)
CCc1ccc(S(=O)(=O)NC(=S)NC2CCCCC2)cc1	Sm TGR block 13µM
Cc1cccc(-n2c(-c3ccco3)nc3c(cnn3-c3ccc(F)cc3)c2=O)c1	HCMV antiviral -65 (no result: HCV inh)
N#CC(c1ccc(F)cc1)c1ccc(C(=O)c2ccc(F)cc2)cc1 (stereo not given)	FMDV inh inconclusive, HCV inh inconclusive, VACV Venus inh inconclusive (no result: Vaccinia mCherry)
Cc1nc2c(-c3ccccc3)c(C)[nH]n2c(=O)c1Cc1ccccc1	HCV inh 10µM, Vaccinia mCherry inconclusive (no result: Sm TGR block)
